The values below come from PubChem BioAssay AID1434 (Sanford-Burnham Center for Chemical Genomics, 2008).

Out of some 220,000 compounds screened, about 1,600 (0.73%) were called active.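 The calls were made as follows: active = mean inhibition across duplicate retests at 20 µM reaching about 50% (limit read from the data); inactive = the rest, inconclusive results apart.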 Shown is part of a subset that was picked to be rich in actives.

This assay concerns the target Runt-related transcription factor 1 (Homo sapiens) + Core-binding factor subunit beta (Homo sapiens) (UniProt Q01196+Q13951). Description: disruptors of Runt domain/CBFb-SMMHC interaction – biochemical, FRET, Cerulean-Runt, Venus-CBFb-SMMHC, uHTS, primary screen (AID 1434).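 Also: 0% = DMSO wells and 100% = wells with excess untagged CBFb-SMMHC; inhibitors lower the FRET ratio by blocking Runt binding to CBFb-SMMHC.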 The following applies: Cerulean-Runt/Venus-CBFb-SMMHC FRET ratio 530/480, 1 h, at 20 µM, stronger effect = higher value.

Chain of Runt-related transcription factor 1 (Homo sapiens) + Core-binding factor subunit beta (Homo sapiens) (Q01196 whole entry, looked up, the tested form may be a part): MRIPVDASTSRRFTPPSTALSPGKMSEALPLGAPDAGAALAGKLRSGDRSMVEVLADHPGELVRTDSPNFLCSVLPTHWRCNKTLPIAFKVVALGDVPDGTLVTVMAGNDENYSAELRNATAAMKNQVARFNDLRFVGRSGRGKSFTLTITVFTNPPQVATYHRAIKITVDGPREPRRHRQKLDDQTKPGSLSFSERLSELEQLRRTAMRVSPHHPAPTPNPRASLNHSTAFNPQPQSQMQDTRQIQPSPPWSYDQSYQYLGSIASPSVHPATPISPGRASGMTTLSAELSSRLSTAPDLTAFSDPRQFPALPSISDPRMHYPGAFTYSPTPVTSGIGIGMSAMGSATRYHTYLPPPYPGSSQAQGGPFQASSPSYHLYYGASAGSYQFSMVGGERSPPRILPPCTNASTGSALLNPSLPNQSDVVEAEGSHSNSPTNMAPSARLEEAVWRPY
Chain of Runt-related transcription factor 1 (Homo sapiens) + Core-binding factor subunit beta (Homo sapiens) (Q13951 whole entry, looked up, the tested form may be a part): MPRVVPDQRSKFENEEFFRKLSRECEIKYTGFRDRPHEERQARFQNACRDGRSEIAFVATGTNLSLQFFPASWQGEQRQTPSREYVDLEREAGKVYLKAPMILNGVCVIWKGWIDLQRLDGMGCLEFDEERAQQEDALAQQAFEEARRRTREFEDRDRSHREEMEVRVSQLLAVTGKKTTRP

On to `COc1ccc(O[C@H]2C=C[C@@H](c3ccccc3)O[C@@H]2CO/N=C/C[C@@H]2C=C[C@H](OC(C)=O)[C@@H](COC(C)=O)O2)cc1`, for which the inhibition was -12.9% (inactive).
The same measure, in the same setting: then `CC(C)Oc1c(Br)cc(Br)cc1/C=N/NC(N)=S`, with -0.8% (inactive); and `O=C(CNC(=O)c1ccc(-c2ccccc2)cc1)OCc1ccc(Cl)cc1`, with -1.6% (inactive).
Same read-out and setting: the same measure for `CC(C)c1cc(NCc2ccccn2)n2c(nc3ccccc32)c1C#N`: 29.3% (inactive).
As to `COc1cc(CNc2ncn[nH]2)ccc1OCc1ccccc1C`, the inhibition was -0.6% (inactive).
Still for that read-out and setting: the same measure for `Cc1ccnc(N2CCC(C(=O)NC3CCCCCC3)CC2)n1`: 0.3% (inactive); for `NC(=O)C1(C(N)=O)OC1c1ccc(Cl)cc1Cl` (configuration not stated): 1% (inactive); for `N#CC1=C(N)N(c2ccccc2)C2=C(C(=O)CCC2)C1c1ccccc1` (configuration not stated): 29.5% (inactive).
As to `C#CCNC(=O)C1=C[C@@H](c2ccccc2)[C@H](CCCO)[C@@H](OCC)O1`, the inhibition is 1.4% (inactive).
Regarding `CC(C)C1Nc2c(C(=O)O)cccc2C(Nc2ccccc2C(=O)O)C1(C)C` (configuration not stated), the inhibition was -10% (inactive).
Consider `COc1ccc(CNC(=O)c2cc3c(=O)n4ccccc4nc3n(CC3CCCO3)c2=N)cc1` (configuration not stated), for which the inhibition was 92.1% (active). In addition, for the setting “retest duplicate average”, the inhibition worked out at 159%.
In the case of `CCCN1C2=C(C(=O)CCC2)C(c2ccc(O)c(Br)c2)C2=C1CCCC2=O`, the inhibition is 118% (active). Moreover, the inhibition (retest duplicate average) turned out to be 118%.
For the compound `COc1ccc(OCCCn2cccc2/C=C2/C(=N)N3OC(C)=CC3=NC2=O)cc1`, the inhibition is 0.8% (inactive).
Same read-out and setting: then `N#Cc1c(C(F)(F)F)cc(-c2ccccc2)nc1SCC(=O)N1CCOCC1`, with -9.3% (inactive).
On the same count and under the same terms, then `O=C(Oc1ccccc1)Oc1ccc2c(c1)oc(=O)c1ccccc12`, with -17.7% (inactive).
With `O=c1cc(CN2CCN(S(=O)(=O)/C=C/c3ccccc3)CC2)c2ccc(O)cc2o1`, the inhibition is 130% (active). The inhibition (retest duplicate average) is 146%.
As to `CS(=O)(=O)c1sc2nc(-c3ccccc3)cc(-c3ccccc3)c2c1N`, the inhibition was 83.9% (active). Further, the inhibition (retest duplicate average) worked out at 108%.
For the compound `CC(=O)c1c(C)[nH]c(C(=O)OCC(=O)Nc2cc(S(=O)(=O)N3CCCCC3)ccc2C)c1C`, the inhibition was -9.5% (inactive).
On the same count and under the same terms, the same measure for `CCN(CC)c1ccc2cc(C(N)=O)/c(=N\NC(=O)c3ccncc3)oc2c1`: -128% (inactive).
On the same count and under the same terms, then `CC(C)N(C)C(=O)CCc1nnc(CCc2c[nH]c3ccccc23)o1`, with -1.1% (inactive); and `CCCn1c(N)c(C(=O)CSc2nnc(-c3cccnc3)n2-c2ccc(C)cc2C)c(=O)[nH]c1=O`, with 0.2% (inactive); and `Cc1nc(C(=O)NCc2ccccc2)sc1C1(C)CC(c2cccnc2)=NO1` (configuration not stated), with 0.2% (inactive).
On to `COc1ccc(-c2nn(C)c(=O)c3ccccc23)cc1CNC(=O)C1CCCCC1`, for which the inhibition is -3.9% (inactive).
The same measure, in the same setting: the same measure for `C/C(=N/OC(=O)c1c(-c2c(F)cccc2Cl)noc1C)c1cnccn1`: 0.1% (inactive).
Regarding `COC(=O)Cc1cc(=O)oc2c(C)c(O)ccc12`, the inhibition is 77.6% (active). Besides, where the note is “retest duplicate average”, the inhibition stood at 71.5%.
On to `COCc1cc(=O)oc2cc(NS(=O)(=O)c3ccc(C)cc3)ccc12`, for which the inhibition was 80.2% (active). Moreover, where the note is “retest duplicate average”, the inhibition was determined as 71.8%.
`N#Cc1c(N)n(CCOC(=O)c2ccc(Cl)cc2)c2nc3ccccc3nc12`: the inhibition was 116% (active). Further, where the note is “retest duplicate average”, the inhibition was 152%.
Turning to `CN1CCNC(=O)C1CC(=O)NCCC1=CCCCC1` (configuration not stated), the inhibition was -1.1% (inactive).
As for `Cc1ccc(Cn2c(C)nc3c(c2=O)c2nc4ccccc4nc2n3Cc2ccco2)cc1`, the inhibition was 46.8% (inactive).
The same measure, in the same setting: then `CCCCCCCN=C(C)c1ccccc1O`, with -0.5% (inactive); and `CCN(CC)c1ccc2oc(=O)c(C)nc2c1`, with -81.6% (inactive).
On the same count and under the same terms, the same measure for `Cc1ccc(-n2ncc3c(=O)n(-c4ccc(C)c(C)c4)c(-c4ccco4)nc32)cc1`: 1.4% (inactive); for `CCOc1cc(NC(=O)CCl)c(OCC)cc1NC(C)=O`: 1.1% (inactive).
For the compound `O=C(CNC(=O)OCc1ccccc1)Oc1cc2oc(=O)cc(-c3ccccc3)c2cc1Cl`, the inhibition is 78.7% (active). For the same compound, under “retest duplicate average”, the inhibition was found to be 71.5%.
For `O=c1oc2c(CN3CCCCC3)c(O)ccc2c2c1CCCCC2`, the inhibition is 93.5% (active). For the same compound, under “retest duplicate average”, the inhibition came to 148%.
Consider `CCCNC(=O)N1CCN(C(=O)NCCC)CC1`, for which the inhibition was 2.1% (inactive).
`COc1ccc(Cc2nnc(NC(=O)c3cc(OC)c(OC)c(OC)c3)s2)cc1OC`: the inhibition was -2% (inactive).
On the same count and under the same terms, then `COc1ccc(S(=O)(=O)Nc2ccc3oc(C)c(C(C)=O)c3c2)cc1`, with -0.7% (inactive).
Regarding `CCOC(=O)c1c(NC(=S)Nc2ccccc2C)sc2c1CCC2`, the inhibition was 4% (inactive).
Same read-out and setting: then `CC(C)n1c(-c2ccncc2)n[nH]c1=S`, with -1.2% (inactive); and `Cn1ncc(Br)c1C(=O)NCc1cccs1`, with -0.4% (inactive).
As for `CCCCc1ccc(NC(=S)N2CCCC(CO)C2)cc1` (configuration not stated), the inhibition was -1.7% (inactive).
Regarding `CN(C(=O)CSc1nnc(-c2c[nH]c3ccccc23)o1)C1CCS(=O)(=O)C1` (configuration not stated), the inhibition was 2.4% (inactive).
On the same count and under the same terms, then `COCCn1c(=O)[nH]c2cc(C(=O)NCc3cccnc3)ccc2c1=O`, with -3.4% (inactive).
`Cc1ccc(Nc2nc(N)nc(CN3CCN(Cc4ccccc4)CC3)n2)cc1Cl`: the inhibition was 1.7% (inactive).
The same measure, in the same setting: the same measure for `CC(=O)Cc1nsc(NC(=O)c2ccc(Cl)cc2Cl)n1`: -0.9% (inactive); for `CNC(=O)C(NC(=O)c1ccccc1)=C(C)C`: -2.9% (inactive).
Regarding `Cc1cc(NCc2ccco2)n2c(nc3ccccc32)c1C#N`, the inhibition was 86.1% (active). For the setting “retest duplicate average”, the inhibition turned out to be 66%.
Consider `CCC(C)OC(=O)C(C)Oc1ccc(-c2ccccc2)cc1` (configuration not stated), for which the inhibition is -4.2% (inactive).
Still for that read-out and setting: then `Cc1cc(C)cc(NC(=O)NC2CCN(CC(=O)Nc3cccc(Cl)c3C)CC2)c1`, with 0.9% (inactive); and `COc1ccc(-n2c(C)nn(CC3CC3)c2=O)cc1`, with -6% (inactive).
`CSc1c(SCc2ccccc2)cnn(Cc2ccccc2)c1=O`: the inhibition is 59% (active). Moreover, where the note is “retest duplicate average”, the inhibition worked out at 54.5%.
For the compound `CCCN1CC=C2C(C#N)=C(N)C(C#N)(C#N)C(c3cc(OC)ccc3OC)C2C1` (configuration not stated), the inhibition was 88.4% (active). For the same compound, the inhibition (retest duplicate average) turned out to be 77.5%.
As for `COc1ccc2cc1Oc1ccc(cc1)C[C@H]1c3cc(c(OC)cc3CCN1C)Oc1c(O)c(OC)cc3c1[C@H](C2)N(C)CC3`, the inhibition was -0.6% (inactive).
Consider `C=CCN(CC=C)C(=O)COC(=O)c1n[nH]c2ccccc12`, for which the inhibition is -3% (inactive).
Same read-out and setting: the same measure for `C=CCn1c(SCC(N)=O)nnc1-c1cc2c(s1)CCC(CC)C2` (configuration not stated): -3.6% (inactive).
For the compound `CCS(=O)(=O)c1ccc(O)c(NC(=O)COc2ccc(Cl)cc2)c1`, the inhibition is 0.3% (inactive).
On the same count and under the same terms, the same measure for `CCN(CC)C(=O)c1sc2nc(-c3ccccc3)ccc2c1N`: 15.5% (inactive).
Take `Cc1ccccc1NC(=S)Nc1cccc([N+](=O)[O-])c1`: the inhibition is 5.7% (inactive).
Same read-out and setting: the same measure for `COc1cc(C(=O)N[C@@H](C)C(=O)NCc2ccco2)cc(OC)c1OC`: -2.9% (inactive).
Same read-out and setting: the same measure for `Nc1nc(Nc2ccccc2)nc(NCCO)c1[N+](=O)[O-]`: 0.8% (inactive).
On the same count and under the same terms, then `COc1ccc(CCn2c(-c3ccco3)nc3nc4ccccc4nc32)cc1OC`, with -7.1% (inactive).
Turning to `O=c1c(Cl)c(NCc2ccc(F)cc2Cl)cnn1C12CC3CC(CC(C3)C1)C2`, the inhibition is 3.5% (inactive).
On the same count and under the same terms, then `CC(Sc1nc2ccccc2c(=O)n1Cc1ccco1)C(=O)c1ccccc1` (configuration not stated), with 2.5% (inactive).
For `CCCn1c(=NC(C)=O)c(C(=O)OCC)cc2c(=O)n3ccccc3nc21`, the inhibition was 58.9% (active). The inhibition (retest duplicate average) was 115%.
As for `C/C(N)=C(/C#N)C(=O)COC(=O)C1CCN(C(=O)c2ccc(Cl)cc2)CC1`, the inhibition was 0.8% (inactive).
On the same count and under the same terms, then `CN1CCN(Cc2c(O)ccc3c2oc(=O)c2ccccc23)CC1`, with -13.8% (inactive); and `NC(=O)Nc1ccccc1C(=O)NCCc1ccccc1`, with 2.1% (inactive); and `O=C(O)CCCCCCCCCC[n+]1ccccc1`, with -2.3% (inactive).
The same measure, in the same setting: the same measure for `O=C(Nc1cc2ccccc2oc1=O)C1CCCCC1`: -0.3% (inactive).
Same read-out and setting: the same measure for `CCOC(=O)CNC(=O)CSc1nnc(COc2ccc(Cl)cc2)n1CC`: 2.7% (inactive); for `N#CC1=C(N)Oc2c(ccc3cccnc23)C1c1ccncc1` (configuration not stated): -1.6% (inactive).
With `CCOC(=O)CNC(=O)CSc1nnc(-c2cccc(OC)c2)n1CC`, the inhibition was 60.6% (active). Moreover, the inhibition (retest duplicate average) is 67.7%.
Consider `Cc1cc(C)c2nc3nc(C)cc(C)c3c(N)c2c1`, for which the inhibition is 60.1% (active). Besides, the inhibition (retest duplicate average) was 71.5%.
With `COc1c(O)ccc2c1CN1CCc3cc4c(cc3C1C2)OCO4` (configuration not stated), the inhibition is 78% (active). Moreover, the inhibition (retest duplicate average) came out at 110%.
Consider `COc1ccc2c(CC(=O)OCC(=O)NC(N)=O)coc2c1`, for which the inhibition is 2.1% (inactive).
The same measure, in the same setting: then `O=C(COC(=O)/C=C/c1ccc2c(c1)OCO2)NC1CCS(=O)(=O)C1` (configuration not stated), with 0.9% (inactive); and `COc1cc(COCC(O)CN2CCN(Cc3ccc4c(c3)OCO4)CC2)cc(OC)c1OC` (configuration not stated), with 1.8% (inactive).
For `O=C(Oc1cccnc1)c1cc2ccccc2oc1=O`, the inhibition is -10.2% (inactive).
The same measure, in the same setting: the same measure for `Cc1ccc(C(=O)O)cc1NC(=O)c1ccc(Cn2nc(C)c(Cl)c2C)o1`: -2.9% (inactive).
Still for that read-out and setting: then `CC(=O)Nc1ccc(Sc2ccccc2C(=O)N2CCCC2)cn1`, with -3.9% (inactive).
`Cc1cc2c(cc1C)[n+](C)cn2CC(O)COCC1CC=CCC1` (configuration not stated): the inhibition is 7.6% (inactive).
In the case of `N=c1oc2ccccc2cc1C(=O)N/N=C/c1ccccc1`, the inhibition is -6.4% (inactive).
Regarding `Cc1cccc(NC(=S)NCc2ccc3[nH]c4c(c3c2)CCCC4)c1`, the inhibition was -0.9% (inactive).
On the same count and under the same terms, the same measure for `Cc1cccn2c(=O)c3cc(C(=O)N4COCC4(C)C)n(C)c3nc12`: 1.5% (inactive); for `CN(C)C(=O)c1nc2ccc(Cl)cn2c1CN1CCN(c2ncccn2)CC1`: 0.6% (inactive).
As to `CC(C)Cn1c(CCC(=O)O)ccc1-c1cccs1`, the inhibition was 179% (active). Further, the inhibition (retest duplicate average) was 134%.
For `Cc1cc(C)c2c3c(sc2n1)C(c1ccccc1)C(C#N)=C(N)O3` (configuration not stated), the inhibition was 113% (active). Also, the inhibition (retest duplicate average) turned out to be 141%.
On to `C/C(CC1CC(C)(C)OC1=O)=N/Nc1nc(-c2ccccc2)cs1` (configuration not stated), for which the inhibition is -0.6% (inactive).
As for `CCOC(=O)NNc1cc(C(F)(F)F)ccn1`, the inhibition was -0.5% (inactive).
`COc1ccc(Cl)cc1S(=O)(=O)N1CCC(O)(c2ccc(Cl)cc2)CC1`: the inhibition is -1.4% (inactive).
Still for that read-out and setting: then `Cn1c(CO)cnc1SCc1ccccc1`, with 3.5% (inactive); and `COc1cc(C(=O)NC(=S)NCc2ccco2)cc(OC)c1OC`, with 1.1% (inactive).
On the same count and under the same terms, the same measure for `O=C(C1CCCO1)N1CCN(C(=S)NC2CC2)CC1` (configuration not stated): -0.8% (inactive).

What is called inhibition is the relative decrease from the control value, in per cent.
